The results in this text go back to PubChem BioAssay AID2071 (Sanford-Burnham Center for Chemical Genomics, 2009).

A short description of this assay: NALP1 inflammasome inhibitors in reconstituted yeast, colorimetric, S. cerevisiae, triplicate retest (AID 2071). As to conditions: S. cerevisiae NALP1/ASC/caspase-1 growth, X-gal OD620, 72 h, stronger effect = higher value.

About 1,700 (0.61%) of roughly 280,000 compounds were called active. Rule as the data show it: active = inhibition mostly above about 24% (no sharp cut-off); inactive = mostly below about 32%. The list comes from a sample in which actives are over-represented; it also holds similar structures and randomly drawn compounds.

For orientation: inhibition means the change of the read-out against control, counted positive when it falls. Consider `COc1cc2[nH]c(=O)n(CCC(=O)NC3CCN(Cc4ccccc4)CC3)c(=O)c2cc1OC`, for which the inhibition (at 10 µM unless noted) is 15.6% (inactive).
Still for that read-out and setting: as for `COc1cc2[nH]c(=O)n(Cc3ccc(C(=O)NC4CCN(Cc5ccccc5)CC4)cc3)c(=O)c2cc1OC`, the figure is 36.6% (active).
Still for that read-out and setting: as for `COc1cc(C(=O)NC2CCN(Cc3ccccc3)CC2)cc(Cl)c1OC(C)C`, the figure is 19.9% (inactive).
On the same count and under the same terms, as for `O=C(N/N=C\C1CC=CCC1)c1ccc(Br)o1` (centres undefined), the figure is 11.4% (inactive); as for `CCCn1c(C2CCCN2c2nc(-c3ccc(OC)cc3)cs2)nc2ccccc21` (centres undefined), 21.7% (inactive).
Consider `Oc1ccc(N=Cc2c(O)ccc3ccccc23)cc1`, for which, for the setting “at 10 µM unless noted”, the inhibition was -1.8% (inactive).
On the same count and under the same terms, for `Oc1ccc(N=Nc2nccs2)c(O)c1` the value was 8.1% (inactive); for `Oc1ccc2ccccc2c1N=Nc1nccs1`, 59.8% (active); for `O=C(NCCNc1ccc([N+](=O)[O-])cc1Cl)c1ccccc1F`, 29.5% (inactive).
Same read-out and setting: for `COc1ccccc1C1=Nc2cccc3cccc(c23)N1` the value was 9.5% (inactive); for `Fc1ccccc1N=C1Nc2cccc3cccc1c23`, -0.1% (inactive).
`c1ccc(C2=Nc3cccc4cccc(c34)N2)cc1`: the inhibition (at 10 µM unless noted) was 47.7% (active).
As for `O=C(c1noc2c1CCCC2)N1CCc2ccccc2C1`, the inhibition (at 10 µM unless noted) was 3.2% (inactive).
Still for that read-out and setting: for `COc1ccc(N2CCN(C(=O)c3ccccc3NC(=O)C3=C(C)OCCS3)CC2)cc1` the value was 13.7% (inactive).
Consider `COc1cc(-c2c(-c3ccc4c(c3)OCO4)noc2C)ccc1F`, for which the inhibition (at 10 µM unless noted) is 3.9% (inactive).
On the same count and under the same terms, as for `CCCC(=O)N1CCc2[nH]c3ccccc3c2C1`, the figure is 12.2% (inactive).
With `C=CCNC(=S)N1CCc2[nH]c3ccccc3c2C1`, the inhibition (at 10 µM unless noted) is 36.9% (active).
The same measure, in the same setting: for `Fc1ccc(NC(=S)N2CCc3[nH]c4ccccc4c3C2)cc1` the value was -2.7% (inactive); for `Cc1ccnc(N2C(=O)c3ccc([N+](=O)[O-])cc3C2=O)c1`, 4.8% (inactive); for `O=C(NCc1ccccc1)C1=C[C@@H](c2ccc(C(F)(F)F)cc2)C[C@@H](OCc2ccc(CO)cc2)O1`, -7.3% (inactive).
On the same count and under the same terms, for `O=C(C1=C[C@H](c2ccc(C(F)(F)F)cc2)C[C@H](OCc2ccc(CO)cc2)O1)N1CCN(Cc2ccccc2)CC1` the value was 26.9% (active); for `O=C(C1=C[C@H](C2CC2)C[C@H](OCc2ccc(CO)cc2)O1)N1CCN(Cc2ccccc2)CC1`, -5.8% (inactive); for `CCN1C(=NCC(C)C)N[C@@H](CCc2ccccc2)[C@H](C(=O)NCC(C)C)[C@H]1C`, -12.1% (inactive).
Same read-out and setting: for `CCC(CC)c1nnc(NC(=O)C2CCN(C(=O)c3ccco3)CC2)s1` the value was -1% (inactive); for `CC(=O)N1CCN(CC(C)(C)NS(=O)(=O)c2ccc(C)cc2)CC1`, -1% (inactive).
As to `COc1ccc(NC(=O)c2sc3nc(C)nc(N4CCN(c5ccccn5)CC4)c3c2C)c(OC)c1`, for the setting “at 10 µM unless noted”, the inhibition is -10.9% (inactive).
On to `CC1(C)CCSC(/C=C/c2ccccc2)=N1`, for which the inhibition by setting is: (at 10 µM) 53.2% (active); (triplicate retest, at 20 µM) 102%.
`CN(C)CCOC1c2ccccc2-c2ccccc21`: where the note is “at 10 µM unless noted”, the inhibition is 6% (inactive).
Still for that read-out and setting: as for `CCCCOC(=O)Cn1c(=N)n(CCN(CC)CC)c2ccccc21`, the figure is 2.6% (inactive).
Consider `CCCCCCCCCCOC(=O)Cn1c(COc2cccc(OC)c2)[n+](C)c2ccccc21`, for which the inhibition (at 10 µM unless noted) was 36.3% (active).
Same read-out and setting: for `Cc1ccc(OCc2nc3ccccc3n2C)cc1` the value was 33.1% (inactive).
In the case of `CCCCCCCCCCOC(=O)Cn1c(COc2ccc(C)cc2)[n+](C)c2ccccc21`, the inhibition (at 10 µM unless noted) is 24.8% (active).
In the case of `CCCCOC(=O)Cn1c(=O)n(CC(=O)OCCCC)c2cc(C)ccc21`, the inhibition (at 10 µM unless noted) was -1% (inactive).
The same measure, in the same setting: for `COc1cccc(OCC(=O)Nc2ccccc2C(N)=O)c1` the value was 1.7% (inactive); for `O=C(Nc1cccc([N+](=O)[O-])c1)N1CCc2ccccc2C1`, 7.7% (inactive); for `Oc1c(Cl)cc(Cl)cc1/C=N/c1ncn[nH]1`, 15.3% (inactive).
Consider `CC/C(=N\NC(=O)c1c(C)nc2ccccn12)c1ccc(Cl)cc1`, for which the inhibition (at 10 µM unless noted) is 8.5% (inactive).
On the same count and under the same terms, for `CCOc1ccc(N(CC(=O)NCCOc2ccccc2OC)S(=O)(=O)c2ccccc2)cc1` the value was 3% (inactive).
Take `CN(C)c1ccc(-c2nnc(-c3cccnc3)o2)cc1`: the inhibition (at 10 µM unless noted) is -3.5% (inactive).
In the case of `O=C(NCc1cccc(C(F)(F)F)c1)c1cccc(S(=O)(=O)N2CCN(Cc3ccccc3)CC2)c1`, under “at 10 µM unless noted”, the inhibition is 9.8% (inactive).
Same read-out and setting: for `CCn1c(=O)c(C(=O)NCc2ccc3c(c2)OCO3)c(O)c2ccccc21` the value was 4.6% (inactive); for `CC(O)C(NS(=O)(=O)c1ccc(Cl)cc1)C(=O)OCc1cc([N+](=O)[O-])cc2c1OCOC2` (centres undefined), 9.8% (inactive); for `Nc1ccccc1SCc1cc([N+](=O)[O-])cc2c1OCOC2`, 23.8% (active).
Same read-out and setting: as for `CCS(=O)(=O)c1cc([N+](=O)[O-])c(Sc2ccccc2N)s1`, the figure is 6.4% (inactive).
The same measure, in the same setting: as for `O=S(=O)(NC1CC1)c1ccc(F)c(F)c1`, the figure is 3% (inactive).
In the case of `CN(C)[C@@H]1C(=O)C(C(N)=O)=C(O)[C@@]2(O)C(=O)C3=C(O)c4c(O)ccc(Cl)c4[C@@H](O)[C@H]3C[C@@H]12`, the inhibition (at 10 µM unless noted) was 136% (active).
On the same count and under the same terms, as for `O=C(N/N=C/c1ccccn1)c1cccc(NC(=O)c2ccc(Cl)cc2)c1`, the figure is 8.8% (inactive).
Turning to `S=C(NCCCc1ccccc1)Nc1ccc(Br)cc1`, the inhibition (at 10 µM unless noted) is 13% (inactive).
